Reference: PubChem BioAssay (NCI)
About 83,000 compounds went through this panel and 20% of them were active in at least one assay; those are over-represented in the sample as a whole.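 Testing used 96-well plates and a 48-hour single-concentration exposure. Example: -40 means 40% of the starting cells died.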 The source made the active and inactive calls. How the source made its calls: active means growth percent below 10; inactive means the rest.

What was measured:
Experiment in all cases: NCI-60 one-dose screen, 48 h (100 = growth as untreated, 0 = no growth, -100 = all killed)
[1] = test system: RPMI-8226 leukemia; conditions: 10 µM unless noted
[2] = test system: OVCAR-8 ovarian; conditions: 10 µM unless noted
[3] = test system: OVCAR-5 ovarian; conditions: 10 µM unless noted
[4] = test system: OVCAR-4 ovarian; conditions: 10 µM unless noted
[5] = test system: SK-OV-3 ovarian; conditions: 10 µM unless noted
[6] = test system: IGROV1 ovarian; conditions: 10 µM unless noted
[7] = test system: OVCAR-3 ovarian; conditions: 10 µM unless noted
[8] = test system: HS 578T breast; conditions: 10 µM unless noted
[9] = test system: NCI/ADR-RES ovarian; conditions: 10 µM unless noted
[10] = test system: BT-549 breast; conditions: 10 µM unless noted
[11] = test system: MDA-MB-435 melanoma; conditions: 10 µM unless noted
[12] = test system: SW-620 colon; conditions: 10 µM unless noted
[13] = test system: MCF7 breast; conditions: 10 µM
[14] = test system: HCT-116 colon; conditions: 10 µM unless noted
[15] = test system: HCC-2998 colon; conditions: 10 µM unless noted
[16] = test system: KM12 colon; conditions: 10 µM unless noted
[17] = test system: T-47D breast; conditions: 10 µM unless noted

Measured: growth

COc1ccc(-n2c(C(O)c3ccccc3)nn(CN3CCOCC3)c2=S)cc1 (configuration not stated)
inactive: [1] 88.9% | [2] 107% | [3] 101% | [4] 96.1% | [5] 101% | [6] 96.6% | [7] 124% | [8] 93.3% | [9] 107% | [10] 108% | [11] 106% | [12] 87% | [13] 105% | [14] 105% | [15] 106% | [16] 99.8%

O=C(CCc1nnc2sc(COc3ccccc3)nn12)c1nc2ncccc2[nH]1
inactive: [1] 140% | [2] 98.9% | [3] 98.4% | [4] 100% | [5] 94.7% | [6] 87.2% | [7] 108% | [8] 79% | [9] 106% | [11] 101% | [12] 85.8% | [13] 94.5% | [14] 91.3% | [15] 99.8%

CSc1nc2c(c(=O)[nH]1)N=C1c3ccccc3C(=O)C1C(c1ccccc1)N2 (configuration not stated)
inactive: [1] 36.2% | [2] 61.3% | [3] 82.5% | [4] 72.6% | [5] 64.3% | [6] 17.4% | [8] 48.2% | [9] 38.3% | [10] 40% | [12] 29.8% | [13] 17.3% | [14] 21.8% | [15] 53.1% | [16] 28.1%
active: [7] -12%

Cc1nn(-c2nc3ccccc3[nH]2)c2c1C(c1ccc(OCC(N)=O)cc1)CC(=O)N2 (configuration not stated)
inactive: [1] 126% | [2] 107% | [3] 102% | [4] 108% | [5] 106% | [6] 109% | [7] 111% | [8] 95% | [9] 109% | [10] 105% | [11] 98.8% | [12] 88.7% | [13] 96% | [14] 101% | [15] 122% | [16] 109%

O=C(Nc1ccc(-c2nc3ccc(NC(=O)c4ccc(Cl)cc4)cc3[nH]2)cc1)c1ccc(Cl)cc1
active: [1] -22.6% | [4] -2.34% | [7] -64.9% | [10] -5.61% | [11] -32.7% | [14] 0.708% | [15] -23%
inactive: [2] 21.4% | [3] 39.3% | [5] 60.7% | [6] 45.1% | [8] 57.9% | [9] 40.2% | [12] 18.4% | [13] 14.4% | [16] 39.7%

C1=CC2(C=C1)OC21CCC2(C=CC3(C2)OC3C2CCCCC2)CC1 (configuration not stated)
inactive: [1] 103% | [2] 107% | [3] 104% | [4] 103% | [5] 109% | [6] 107% | [7] 110% | [8] 103% | [9] 98.4% | [10] 107% | [11] 97.4% | [12] 109% | [13] 106% | [14] 101% | [15] 105%

COC(=O)/C(=C\c1c(-c2ccccc2)[nH]c2ccccc12)S(C)(=O)=O
active: [1] -14.8% | [7] -46% | [8] -9.62% | [9] -13% | [11] 4.05% | [16] 4.53%
inactive: [2] 36.7% | [3] 83.5% | [4] 63.9% | [5] 39.8% | [17] 27% | [10] 45.7% | [12] 20.4% | [13] 15.6% | [14] 17.4% | [15] 44.7%

COC(=O)/C(=C\c1c(C)[nH]c2ccccc12)S(=O)(=O)c1ccccc1
active: [1] -45.8% | [2] 4.29% | [7] -19.8% | [8] -29.7% | [9] 4.6% | [13] 6.71% | [15] 5.21% | [16] -13.2%
inactive: [3] 33.6% | [4] 53% | [5] 22.6% | [17] 17.8% | [10] 29.8% | [11] 13.9% | [12] 30.4% | [14] 29.5%

NC1C(N)C(N)C1N (configuration not stated)
inactive: [1] 93.3% | [2] 100% | [3] 95.7% | [4] 105% | [5] 92.5% | [6] 99.6% | [7] 111% | [8] 112% | [9] 99.6% | [17] 102% | [11] 122% | [12] 106% | [14] 103% | [15] 99.9% | [16] 119%

O=C1C(Cl)=C(NCc2ccco2)C(=O)c2ccccc21
active: [11] -38.4%
inactive: [1] 38.9% | [2] 93.7% | [3] 116% | [4] 85.4% | [5] 115% | [6] 57.6% | [7] 84.6% | [8] 89.6% | [9] 84.6% | [12] 99.7% | [13] 22% | [14] 80.5% | [15] 97.9% | [16] 62.6%

CC/C=C\C[C@H](O)C/C=C1/C(=O)C=C[C@@H]1C/C=C\CCCC(=O)OCCS(=O)(=O)c1ccccc1
active: [10] 2.95% | [14] -23%
inactive: [1] 14.6% | [2] 26.3% | [3] 121% | [4] 84.3% | [5] 104% | [6] 100% | [7] 20.7% | [8] 36.2% | [9] 75.2% | [11] 28.3% | [12] 33.2% | [13] 18.9% | [15] 53.4% | [16] 25.6%

COc1ccccc1C(=O)/C=C/c1ccccc1
active: [1] -2.98%
inactive: [2] 78.1% | [3] 101% | [4] 88.6% | [5] 90.3% | [6] 85.7% | [9] 76.4% | [17] 81.4% | [10] 77.5% | [11] 78.4% | [12] 67.4% | [13] 28.6% | [14] 37% | [16] 55.2%

O=C(CCc1nnc2sc(Cc3ccccc3Cl)nn12)c1nc2ncccc2[nH]1
inactive: [1] 103% | [2] 93.4% | [3] 93.3% | [4] 92.5% | [5] 108% | [6] 79.6% | [7] 96.9% | [8] 88.7% | [9] 95.4% | [11] 102% | [12] 88.4% | [13] 80% | [14] 84% | [15] 87.7% | [16] 97.1%

O=C(COc1cc(O)c2c(=O)cc(-c3ccccc3)oc2c1)Nc1ccccc1
inactive: [1] 93.3% | [2] 87.2% | [3] 98.1% | [4] 78.9% | [5] 107% | [6] 99.1% | [7] 106% | [8] 80.3% | [9] 88.9% | [11] 95.3% | [12] 87.5% | [13] 85.3% | [14] 57.4% | [15] 99.7% | [16] 86.5%

Cc1nc2ccccc2c(/C=C/c2ccccc2)c1C(=O)/C=C/c1ccc(Cl)cc1
inactive: [2] 20.9% | [3] 14.2% | [4] 26.5% | [5] 84.3% | [6] 14.9% | [8] 27.9% | [13] 14.2% | [15] 12.4% | [16] 21.4%
active: [1] -36.5% | [7] -40.5% | [9] 9.61% | [11] -9.81% | [12] 3.99% | [14] -5.14%

Cc1sc2ncnc(Sc3nc4ccccc4[nH]3)c2c1C
inactive: [9] 20.1% | [10] 47.2%
active: [1] -27.1% | [2] -66.1% | [3] -58.6% | [4] -15.4% | [5] -23.1% | [7] -86.1% | [8] -27.5% | [17] -55.4% | [11] -92.9% | [12] -78.2% | [13] -70.2% | [14] -71.2% | [15] -91.4% | [16] -90.1%

N#CC(C#N)=Cc1c(-c2ccccc2)[nH]c2ccccc12
active: [1] -24.8% | [7] -27.5% | [8] -1.19% | [11] 7.52%
inactive: [2] 32.4% | [3] 75.3% | [4] 65.7% | [5] 25.3% | [9] 16.2% | [17] 38.6% | [10] 56% | [12] 21.1% | [13] 15.7% | [14] 30.4% | [15] 50.7% | [16] 27.4%

CCOC(=O)C1(C(=O)OCC)N=C(c2ccccc2)C=C1c1ccccc1
inactive: [1] 61.6% | [2] 87.2% | [3] 97.8% | [4] 81.6% | [5] 105% | [6] 92.4% | [7] 86.9% | [8] 94.9% | [9] 76.5% | [10] 97.9% | [11] 103% | [12] 93.3% | [13] 79.5% | [14] 78.4% | [15] 105% | [16] 93.6%
